# Bioassay records from PubChem.
# TMEM16A act = TMEM16A chloride channel activators or potentiators, primary screen, cell-based, HTS; Anoctamin-1 (Mus musculus), Q8BHY3; HEK293 TMEM16A/YFP-H148Q/I152L, iodide quench fluorescence; hits give low values; B-score at 10 µM; 340,000 compounds, 0.3% hits;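 active = fluorescence-ratio B-score plate-corrected deviation score at least 3 library SD below zero, with starting fluorescence score within 5 deviations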;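 note: channel opened by trigger with iodide after compound preincubation; score built on the fluorescence ratio of max minus min over baseline; more negative score means more quench and so TMEM16A activation or potentiation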
# Target sequence (Q8BHY3 whole entry, looked up): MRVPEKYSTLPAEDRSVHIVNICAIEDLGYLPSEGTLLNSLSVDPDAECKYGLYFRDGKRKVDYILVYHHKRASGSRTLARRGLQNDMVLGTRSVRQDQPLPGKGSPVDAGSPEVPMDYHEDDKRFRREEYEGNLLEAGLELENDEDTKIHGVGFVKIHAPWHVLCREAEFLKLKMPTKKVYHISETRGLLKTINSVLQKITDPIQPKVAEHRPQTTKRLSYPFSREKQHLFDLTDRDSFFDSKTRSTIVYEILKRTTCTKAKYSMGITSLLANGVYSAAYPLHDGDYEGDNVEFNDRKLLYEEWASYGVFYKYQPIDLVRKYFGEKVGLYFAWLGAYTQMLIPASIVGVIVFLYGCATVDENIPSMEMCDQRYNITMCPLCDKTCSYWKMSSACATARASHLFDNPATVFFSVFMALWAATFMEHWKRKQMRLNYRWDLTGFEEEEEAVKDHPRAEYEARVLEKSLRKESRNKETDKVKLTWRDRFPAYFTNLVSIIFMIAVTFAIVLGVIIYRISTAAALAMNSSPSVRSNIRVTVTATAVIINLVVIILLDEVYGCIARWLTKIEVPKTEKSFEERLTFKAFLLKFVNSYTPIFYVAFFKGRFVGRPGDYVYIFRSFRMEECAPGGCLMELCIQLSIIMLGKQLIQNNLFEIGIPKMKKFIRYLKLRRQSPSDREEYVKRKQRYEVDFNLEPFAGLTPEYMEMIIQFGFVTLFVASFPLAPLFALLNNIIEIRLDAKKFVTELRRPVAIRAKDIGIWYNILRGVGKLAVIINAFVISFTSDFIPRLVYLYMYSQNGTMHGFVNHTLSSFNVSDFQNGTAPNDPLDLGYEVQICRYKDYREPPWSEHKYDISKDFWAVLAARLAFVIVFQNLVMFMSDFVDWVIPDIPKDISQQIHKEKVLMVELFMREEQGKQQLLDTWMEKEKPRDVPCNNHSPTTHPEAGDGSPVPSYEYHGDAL
# Kir21 block = inhibitors of mouse Kir2.1 inward-rectifier potassium channel; B-score at 10 µM; 310,000 compounds, 0.85% hits; HEK293-Kir2.1, FluxOR thallium flux fluorescence; hits give low values; Inward rectifier potassium channel 2 (Mus musculus), P35561;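 active = fluorescence ratio B-score at or below minus 3 SD of library scores, with starting-brightness B-score within 2 SD, cut at about -4.2 in these data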;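 note: channel flux triggered by added potassium and thallium sulfate stimulus; B-score of peak minus minimum fluorescence over baseline after thallium stimulus; more negative B-score means stronger Kir2.1 block with less thallium influx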
# KCNK3 block = human KCNK3 channel inhibitors, primary screen, CHO cells, FluxOR thallium flux, B-score; AID 602410, 2012; FluxOR fluorescence; hits give low values; 340,000 compounds, 0.84% hits; B-score at 10 µM;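 active = B-score under library mean minus 4 SD, starting fluorescence ratio at most library mean plus 5 SD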;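 note: more negative B-score means stronger inhibition of thallium flux through KCNK3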
# KCNK9 block = KCNK9 potassium channel inhibitors, primary screen, HEK293 cells, thallium flux. Potassium channel subfamily K member 9 (Homo sapiens), Q9NPC2. FluxOR thallium flux fluorescence; hits give low values. B-score at 10 µM. 310,000 compounds, 1.2% hits. AID 488922, 2010;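 active = ratio B-score over 3 SD below the library mean, with starting fluorescence within 5 SD of its mean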;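 note: negative B-score means less thallium flux so channel inhibition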
# TMEM16A inh = TMEM16A chloride channel inhibitors, primary screen, cell-based, HTS | Anoctamin-1 (Mus musculus), Q8BHY3 | HEK293 TMEM16A/YFP iodide influx fluorescence, ionomycin | normalized B-score (activity score, 25-100; higher = stronger inhibition) at 10 µM | 310,000 compounds, 1.2% hits | AID 588511, 2011;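 active = ratio plate-corrected score three or more library SD toward inhibition, starting fluorescence score within five deviations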;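 note: score derived from kinetic fluorescence span divided by baseline fluorescence per well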
# TMEM16A reconf = TMEM16A chloride channel inhibitors, confirmation, cell-based, re-confirmation; 2,300 compounds, 39% hits; HEK293 TMEM16A/YFP-H148Q, iodide quench fluorescence; ionomycin added to raise cell calcium; shares compounds with TMEM16A inh; inhibition, % at 10 µM;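 active = mean duplicate percent inhibition, scaled so buffer wells are 0 and the reference blocker 100, over three buffer SD above buffer mean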
# TMEM16A Ca cntr = calcium mobilization in TMEM16A/YFP HEK293 cells, confirmation, counter-screen for TMEM16A inhibitor project; shares compounds with TMEM16A inh; Fluo4 calcium mobilization; calcium response (% of ionomycin), % at 10 µM; 2,300 compounds, 2% hits;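 active = duplicate-averaged calcium signal over 20% of the ionomycin maximum, relative to buffer baseline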;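 note: each well's signal is peak minus trough fluorescence divided by its pre-addition baseline; 0% = buffer wells and 100% = ionomycin wells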
# Parental YFP cnt = iodide YFP quench changes in parental YFP-HEK293, counter-screen for TMEM16A inhibitor project, cell-based. ionomycin. 2,300 tested, under 10 active. YFP ratio F(max-min)/F0 at 10 µM. shares compounds with TMEM16A inh;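 active = yellow fluorescent protein signal ratio exceeding the buffer control mean by over 5 SD of those controls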;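 note: ratio is mean of duplicate wells from kinetic YFP trace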
# ClC-1 rat inh = ClC-1 chloride channel inhibition, selectivity assay for TMEM16A inhibitor project, cell-based, voltage-dependent ClC-1. shares compounds with TMEM16A inh. ratio percent, % at 10 µM. CHO ClC-1-YFP, iodide influx fluorescence quench; iodide control reads 0, buffer control 100. 2,300 tested, under 10 active;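 active = duplicate-mean ratio percent above the mean of iodide-only control wells, which defines zero, plus 5 of their SD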;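 note: higher percent means stronger block of ClC-1 iodide influx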
# Active calls of the source: *; i = inactive; · = not tested or not shown. The list is not random: actives were taken first. Their share in the collection is about 3.5%.
SMILES,TMEM16A act,Kir21 block,KCNK3 block,KCNK9 block,TMEM16A inh,TMEM16A reconf,TMEM16A Ca cntr,Parental YFP cnt,ClC-1 rat inh
CCOC(=O)/C(C#N)=C/Nc1ccccc1OC(F)(F)F,i,0.83,i,i,i,·,·,·,·
Cc1nn(-c2ccccc2)nc1CNC(=O)C1CCC1,i,1.9,i,i,i,·,·,·,·
CCOC(=O)C1=C(O)C(=O)N(C2CCCCC2)C1,i,0.4,i,i,i,·,·,·,·
COc1ccc(-c2csc(NC(=O)CSc3nc(SC)ns3)n2)cc1,i,-1.3,i,i,100*,21%*,i,-1,-6
O=C(Nc1ccccn1)Nc1ccccc1Cl,i,-0.21,i,i,i,·,·,·,·
COc1ccc(Cc2noc(CN3CCN(c4ccc(Cl)cn4)CC3)n2)cc1OC,i,-0.12,i,i,100*,28%*,i,-0.99,6
O=C(CCS(=O)(=O)c1ccccc1)N1CCN(c2cccc(C(F)(F)F)c2)CC1,i,0.68,i,i,25*,i,i,-1.1,-15
CCCCNC(=O)CSc1nc2c(sc(=S)n2-c2cc(Cl)ccc2OC)c(=O)[nH]1,i,0.87,i,i,i,·,·,·,·
O=C(Nc1cccnc1)c1ccc(Cl)c(S(=O)(=O)N2CCc3ccccc32)c1,i,1.6,i,i,100*,18%*,i,-0.96,-5
CN(C)CCn1c2c(c(SCC(=O)N3CCc4ccccc43)nc1=O)CCCC2,i,-0.29,i,i,i,·,·,·,·
CCN(Cc1cc(=O)[nH]c2ccccc12)C(=O)c1ccc(C)cc1,i,0.42,i,i,i,·,·,·,·
O=C(Nc1nnc(C(F)(F)F)s1)C1COc2ccccc2O1 (stereo not drawn),i,1.4,i,i,100*,30%*,i,-1.1,-17
COc1ccc(S(=O)(=O)N2CCC(O)(c3ccc(Cl)cc3)CC2)cc1,i,-1.4,i,i,25*,21%*,i,-1.1,-10
COCCCN(C(=O)Cc1ccc(S(=O)(=O)N2CCOCC2)s1)c1c(N)n(Cc2ccccc2)c(=O)[nH]c1=O,i,·,i,·,·,·,·,·,·
Cc1nnsc1C(=O)NC1CCCc2c1cnn2-c1ccccc1F (stereo not drawn),i,0.29,i,i,100*,i,i,-1.3,-6
Cc1ccc(NC(=O)c2nc(S(=O)(=O)Cc3ccccc3)ncc2Cl)cc1,i,-0.11,i,i,i,·,·,·,·
Cc1cc(C(=O)COc2cccc(-n3cnnn3)c2)c(C)n1-c1ccccc1,i,0.39,i,i,100*,i,i,-0.95,-3
O=C(Oc1ccc(Cl)c2ccccc12)N1CCCCC1,i,0.01,i,i,25*,i,i,-0.88,-12
CC(C)NC(=O)CCN1C(=O)c2ccccc2Sc2ncccc21,i,1.6,i,i,i,·,·,·,·
CCN(CC)C(=O)CC(c1ccccc1)c1ccco1 (stereo not drawn),i,-1.6,i,i,i,·,·,·,·
CCOC(=O)N(C)S(=O)(=O)c1ccccc1[N+](=O)[O-],i,1.1,i,i,i,·,·,·,·
CCC(c1nnnn1CCC(C)C)N1CCC(C(N)=O)CC1 (stereo not drawn),i,0.33,i,i,i,·,·,·,·
CC(C)(C)NC(=S)NC(C)(C)C,i,0.01,i,i,·,·,·,·,·
Cc1ccc(S(=O)(=O)N2CCN(c3ccnc4cc(Cl)ccc34)CC2)cc1,i,0.19,i,i,100*,i,i,-1.2,-14
Cc1nn(C(=O)c2ccc3c(c2)OCO3)c(N)c1-c1ccccc1,i,-0.6,i,i,100*,i,i,-1,-2
SMILES,TMEM16A act,Kir21 block,KCNK3 block,KCNK9 block,TMEM16A inh,TMEM16A reconf,TMEM16A Ca cntr,Parental YFP cnt,ClC-1 rat inh
COc1ccc(C(CC(=O)Nc2ccc(F)cc2)c2ccccc2)cc1 (stereo not drawn),i,-0.67,i,i,i,·,·,·,·
Cc1ccc([N+](=O)[O-])cc1NC(=O)CN(C)CCOc1ccccc1,i,-3.4,i,i,i,·,·,·,·
Cc1cccc2nc(-c3cccnc3)c(Nc3ccccc3)n12,i,-1.2,i,i,100*,35%*,i,-0.98,-26
CNc1c(NC(=O)c2ccc3c(c2)OCO3)c(=O)oc2ccccc12,i,0.83,i,i,i,·,·,·,·
CC1(C(=O)N2CCC(CO)(Cc3cccc(C(F)(F)F)c3)CC2)CC1,i,-1.1,i,i,i,·,·,·,·
C/C(=C\C(=O)c1ccc(F)cc1)NCc1ccc2c(c1)OCO2,-52*,-0.69,i,i,100*,i,i,-1.2,-18
NC(=O)c1ccc(C2SCC(=O)N2CCc2ccccc2)cc1 (stereo not drawn),i,·,i,·,·,·,·,·,·
COc1c(C(CC(C)C)OC(C)=O)ccc2c1C(=O)OCc1cc(C)cc(O)c1O2 (stereo not drawn),i,0,i,i,100*,24%*,i,-1.1,-14
CSc1ccccc1NC(=O)Nc1ccccc1,i,-1.1,i,i,100*,i,i,-0.98,-4
Cn1c(=O)n(CC(=O)N2CCN(c3nnc(-c4ccccc4)c4ccccc34)CC2)c2ccccc21,i,-0.07,i,i,25*,i,i,-1,-8
O=C(CSc1ccccn1)N1CCN(c2cccc(Cl)c2)CC1,i,-0.78,i,i,25*,i,i,-0.89,-14
COc1ccc(C(=O)c2coc(-c3ccccc3C(=O)O)c2C(=O)O)cc1,i,0.97,i,i,i,·,·,·,·
Cc1ccc([N+](=O)[O-])cc1NC(=O)C(Sc1ccccc1)c1ccccc1 (stereo not drawn),i,1.8,i,i,i,·,·,·,·
